Measured values taken from publication PMC8384837, “Expanding the binding specificity for RNA recognition by a PUF domain”.

Columns and labels:
Test in all cases: yeast three-hybrid, YBZ-1, SC-Leu-His + 0.5 mM 3-AT, 4 days
Settings in all cases: tags: N-Gal4 AD-HA kept; label: inside an RPR1-promoter hybrid RNA with tandem MS2 sites; ssRNA
PUM1 PUF domain R4-MPT = PUM1 PUF domain R4-MPT (Homo sapiens, UniProt Q14671 828-1176, N971M;H972P;Q975T)
Method in brief: (§1)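 Each repeat of the Pumilio-1 PUF domain was randomized at its three base-contacting residues, and these libraries were co-expressed from a centromeric plasmid with matching RNA elements in strain YBZ-1. After four days on SC-Leu (input) or SC-Leu-His + 0.5 mM 3-AT (selection), the repeat regions were PCR-amplified and Illumina-sequenced. The interaction score compares variant frequency between input and selection as a log change, computed in log2 with a pseudocount of 1 for absent variants.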

PUM1 PUF domain R5-TRW = PUM1 PUF domain R5-TRW (Homo sapiens, UniProt Q14671 828-1176, C1007T;Q1011W)
Method in brief: as §1

PUM1 PUF domain R8-RWL = PUM1 PUF domain R8-RWL (Homo sapiens, UniProt Q14671 828-1176, N1122R;Y1123W;Q1126L)
Method in brief: as §1

PUM1 PUF domain R3-VRF = PUM1 PUF domain R3-VRF (Homo sapiens, UniProt Q14671 828-1176, C935V;Q939F)
Method in brief: as §1

PUM1 PUF domain R4-SLY = PUM1 PUF domain R4-SLY (Homo sapiens, UniProt Q14671 828-1176, N971S;H972L;Q975Y)
Method in brief: as §1

PUM1 PUF domain R5-GKR = PUM1 PUF domain R5-GKR (Homo sapiens, UniProt Q14671 828-1176, C1007G;R1008K;Q1011R)
Method in brief: as §1

PUM1 PUF domain R8-RWC = PUM1 PUF domain R8-RWC (Homo sapiens, UniProt Q14671 828-1176, N1122R;Y1123W;Q1126C)
Method in brief: as §1

PUM1 PUF domain R3-SCQ = PUM1 PUF domain R3-SCQ (Homo sapiens, UniProt Q14671 828-1176, C935S;R936C)
Method in brief: as §1

PUM1 PUF domain R3-SVE = PUM1 PUF domain R3-SVE (Homo sapiens, UniProt Q14671 828-1176, C935S;R936V;Q939E)
Method in brief: as §1

PUM1 PUF domain R3-STD = PUM1 PUF domain R3-STD (Homo sapiens, UniProt Q14671 828-1176, C935S;R936T;Q939D)
Method in brief: as §1

GGCUAGAACUAGUGGAUCCCCCGGCGCCCGGCGGCUCGAGCCCGGGUAAGUGUAAAUAGUCUGCAUGCCGCCGGGCGCCAUGCCUGCAGGUCGACUCUAGAAAACAUG
binding signal (PUM1 PUF domain R4-MPT): 3.73 log2 enrichment (interaction score) | binding signal (PUM1 PUF domain R5-TRW): 2.78 log2 enrichment (interaction score) | binding signal (PUM1 PUF domain R8-RWL): 5.06 log2 enrichment (interaction score) | binding signal (PUM1 PUF domain R3-VRF): 4.4 log2 enrichment (interaction score) | binding signal (PUM1 PUF domain R4-SLY): 2.48 log2 enrichment (interaction score) | binding signal (PUM1 PUF domain R5-GKR): 1.48 log2 enrichment (interaction score) | binding signal (PUM1 PUF domain R8-RWC): 4.9 log2 enrichment (interaction score)

GGCUAGAACUAGUGGAUCCCCCGGCGCCCGGCGGCUCGAGCCCGGGUAAGUGUUAAUAGUCUGCAUGCCGCCGGGCGCCAUGCCUGCAGGUCGACUCUAGAAAACAUG
binding signal (PUM1 PUF domain R5-GKR): 2.96 log2 enrichment (interaction score)

GGCUAGAACUAGUGGAUCCCCCGGCGCCCGGCGGCUCGAGCCCGGGUAAGUGUCAAUAGUCUGCAUGCCGCCGGGCGCCAUGCCUGCAGGUCGACUCUAGAAAACAUG
binding signal (PUM1 PUF domain R5-GKR): 6.15 log2 enrichment (interaction score)

GGCUAGAACUAGUGGAUCCCCCGGCGCCCGGCGGCUCGAGCCCGGGUAAGUGUAUAUAGUCUGCAUGCCGCCGGGCGCCAUGCCUGCAGGUCGACUCUAGAAAACAUG
binding signal (PUM1 PUF domain R4-MPT): 2.81 log2 enrichment (interaction score)

GGCUAGAACUAGUGGAUCCCCCGGCGCCCGGCGGCUCGAGCCCGGGUAAGUGUAAUUAGUCUGCAUGCCGCCGGGCGCCAUGCCUGCAGGUCGACUCUAGAAAACAUG
binding signal (PUM1 PUF domain R3-SCQ): 1.65 log2 enrichment (interaction score)

GGCUAGAACUAGUGGAUCCCCCGGCGCCCGGCGGCUCGAGCCCGGGUAAGUGUGAAUAGUCUGCAUGCCGCCGGGCGCCAUGCCUGCAGGUCGACUCUAGAAAACAUG
binding signal (PUM1 PUF domain R5-TRW): 0.38 log2 enrichment (interaction score)

GGCUAGAACUAGUGGAUCCCCCGGCGCCCGGCGGCUCGAGCCCGGGUAAGCGUAAAUAGUCUGCAUGCCGCCGGGCGCCAUGCCUGCAGGUCGACUCUAGAAAACAUG
binding signal (PUM1 PUF domain R8-RWL): 6.58 log2 enrichment (interaction score) | binding signal (PUM1 PUF domain R8-RWC): 4.12 log2 enrichment (interaction score)

GGCUAGAACUAGUGGAUCCCCCGGCGCCCGGCGGCUCGAGCCCGGGUAAGUGUAAGUAGUCUGCAUGCCGCCGGGCGCCAUGCCUGCAGGUCGACUCUAGAAAACAUG
binding signal (PUM1 PUF domain R3-SCQ): 2.27 log2 enrichment (interaction score) | binding signal (PUM1 PUF domain R3-SVE): 4.64 log2 enrichment (interaction score) | binding signal (PUM1 PUF domain R3-STD): 2.07 log2 enrichment (interaction score)
